# Experimental data reported in PubChem BioAssay (Tox21).
# “And” between values parts separate entries of the source, which are not always exact repeats. Equal values may be shown once. Results filed as inconclusive are left out. Entries that show only a call come without a potency. Some compounds were tested as several samples or in several runs, with calls that do not always agree. The source made the active and inactive calls. Unless noted, calls come from the whole dose curve.
# Columns and labels:
# [1] = Nuclear factor erythroid 2-related factor 2/antioxidant responsive element (Nrf2/ARE) small molecule agonists: qHTS cell viability counter screen in human keratinocytes (AID 1919968; active = well fitted curve in the direction sought with a large enough effect in the repeat runs; an effect the other way counts as inactive or inconclusive; note: nearly all actives have a fitted effect of over 55% in size; note: potency is the fitted concentration of half-maximal effect)
# Summary of the method: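 Cells of the KeratinoSens line were plated at 1,500 per well and left for 5 h before compound transfer from DMSO stocks. After a 23 h incubation (37 C, 5% CO2), CellTiter-Fluor was added. Signal was taken as fluorescence intensity 1 h later.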
# [2] = target: Gonadotropin-releasing hormone receptor (Homo sapiens) (UniProt P30968); assay: Human gonadotropin-releasing hormone receptor (GnRHR) small molecule agonists, calcium flux assay in GnRHR-HEK293 cells (AID 1920063); note: nearly all actives have a fitted effect of over 35% in size
# Summary of the method: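 Compounds dissolved in DMSO are pin-transferred onto dye-loaded GnRHR-HEK293 cells, which were seeded 18 h before at 37 C/5% CO2. Calcium signal is read as fluorescence intensity at 1 s intervals for 3 min.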
# [3] = target: KiSS-1 receptor (Homo sapiens) (UniProt Q969F8); assay: Human kisspeptin (KISS1R) small molecule agonists, calcium flux assay in KISS1R-HEK293 cells (AID 1920064; active = well fitted curve in the direction sought with a large enough effect in the repeat runs; an effect the other way counts as inactive or inconclusive)
# Summary of the method: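 Cell line: HEK293, stable human KISS1R. Dye loading 1 h at 37 C after 18 h culture. Read: kinetic fluorescence, 480/540 nm, 3 min at 1 s intervals.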
# [4] = G protein-coupled receptor (GPCR) small molecule agonists, calcium flux assay: HEK293 wild type cell line counter screen (AID 1920065)
# Summary of the method: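 Tox21 10K compounds, 15 concentrations each in triplicate, pin-transferred in DMSO onto dye-loaded cells; kinetic read at 480/540 nm for 3 min, 1 s intervals.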
# [5] = p53 small molecule agonists, cell-based qHTS assay with human liver microsomes (AID 1963577);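 note: p53 response element beta-lactamase reporter cells with liver microsomes plus NADPH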
# Summary of the method: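 Steps: plate p53RE-bla cells, incubate 5 h at 37 C; add compound in DMSO; add microsomes (0.5 mg/mL final) and NADPH (0.5 mg/mL final); incubate 16 h at 37 C; add LiveBLAzer, 2 h RT; read fluorescence.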
# [6] = p53 small molecule agonists, cell-based qHTS assay with rat liver microsomes (AID 1963578)
# Summary of the method: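 Metabolic activation is supplied by rat liver microsomes with NADPH (each 0.5 mg/mL final). p53RE-bla cells incubate with compound 16 h at 37 C; reporter activity is measured by LiveBLAzer fluorescence.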
# [7] = p53 small molecule agonists, cell-based qHTS assay with human liver microsomes: qHTS cell viability counter screen (AID 1963579); note: nearly all actives have a fitted effect of over 45% in size
# Summary of the method: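 After the 460/530 nm beta-lactamase read, CellTiter-Glo was added to the same wells and luminescence measured after 30 min at room temperature, giving viability of p53RE-bla cells treated 16 h with compounds plus microsomes and NADPH.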
# [8] = p53 small molecule agonists, cell-based qHTS assay with rat liver microsomes: qHTS cell viability counter screen (AID 1963580); note: nearly all actives have a fitted effect of over 45% in size; note: potency is the fitted concentration of half-maximal effect
# Summary of the method: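 Luminescent ATP readout (CellTiter-Glo, 30 min at room temperature) reports viability of p53RE-bla HCT-116 cells after 16 h at 37 C with test compounds under metabolic activation by rat liver microsomes and NADPH at 0.5 mg/mL final each.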
# [9] = p53 small molecule agonists, cell-based qHTS assay: qHTS cell viability counter screen (AID 1963581); note: nearly all actives have a fitted effect of over 45% in size; note: potency is the fitted concentration of half-maximal effect
# Summary of the method: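 ATP content measured by luminescence in HCT-116 p53RE-bla cells treated 16 h at 37 C, same wells as the reporter screen.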
# [10] = cAMP Responsive Elements (CRE) small molecule agonists, cell-based qHTS assay (AID 1963590)
# Summary of the method: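 HEK 293T cells stably bearing CRE-bla were plated at 2,000 cells per well and rested 18 h. Compounds, positive controls or DMSO were added for 3 h at 37 C. LiveBLAzer B/G substrate was then loaded for 2 h at room temperature.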
# [11] = cAMP Responsive Elements (CRE) small molecule antagonists, cell-based qHTS assay (AID 1963591; active = well fitted inhibition curve with a large enough effect in the signal ratio in the repeat runs, not every such curve was filed as active; the % refers to the signal ratio)
# Summary of the method: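 First, CRE-bla HEK293T cells settled 18 h at 37 C. Next, compound and 0.25 uM final NKH477 were applied for 3 h. Last, LiveBLAzer B/G substrate was loaded for 2 h at room temperature.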
# [12] = target: D(2) dopamine receptor (Homo sapiens) (UniProt P14416); assay: Dopamine D2 receptor (DRD2) small molecule agonists, cell-based qHTS assay (AID 1963594); note: nearly all actives have a fitted effect of over 35% in size
# Summary of the method: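 HEK293 cells stably expressing DRD2 were cultured 24 h at 37 C, then given Ro20-1724 (0.1 mM final) and compounds for 10 min at room temperature. NKH477 (200nM) was then added for 30 min. cAMP was read by HTRF.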
# [13] = target: D(2) dopamine receptor (Homo sapiens) (UniProt P14416); assay: Dopamine D2 receptor (DRD2) small molecule antagonists, cell-based qHTS assay (AID 1963595; active = well fitted inhibition curve with a large enough effect in the signal ratio in the repeat runs, with a control signal flat; the % refers to the signal ratio; note: potency is the fitted concentration of half-maximal effect)
# Summary of the method: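 Human DRD2 antagonist qHTS measuring cAMP by HTRF. The cells are exposed to compound for 10 min, then to NKH477 (200 nM) and quinpirole (12 nM) for 30 min at RT, with Ro20-1724 (0.1 mM) present throughout.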
# [14] = p53 small molecule agonists, cell-based qHTS assay (AID 1963582; active = well fitted activation curve with a large enough effect in the signal ratio in the repeat runs, not every such curve was filed as active; the % refers to the signal ratio)
# Summary of the method: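 16 h compound exposure (37 C) of p53 response element–bla cells, preceded by 5 h recovery at 37 C/5% CO2; read-out via LiveBLAzer B/G FRET substrate, 2 h RT, fluorescence intensity.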
# [15] = target: 5-hydroxytryptamine receptor 2A (Homo sapiens) (UniProt P28223); assay: 5-hydroxytryptamine receptor 2A (HTR2A) small molecule antagonists, cell-based qHTS assay (AID 1963586); note: nearly all actives have a fitted effect of over 45% in size
# Summary of the method: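 CHO cells stably expressing human HTR2A were plated for 18 h at 37 C, then loaded with calcium dye for 1 h. Compounds were preincubated 5 min at room temperature before DOI (4 nM solution) was added. Kinetic fluorescence was read for 3 min.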
# [16] = target: 5-hydroxytryptamine receptor 2A (Homo sapiens) (UniProt P28223); assay: 5-hydroxytryptamine receptor 2A (HTR2A) small molecule agonists, cell-based qHTS assay (AID 1963587); note: nearly all actives have a fitted effect of over 30% in size
# Summary of the method: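 HTR2A-CHO cells, plated 18 h at 37 C/5% CO2, dye-loaded 1 h at 37 C; compounds in DMSO added by pin tool (agonist mode). Intracellular calcium flux read as kinetic fluorescence on FDSS over 2 min at 1 s intervals.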
# [17] = target: Muscarinic acetylcholine receptor M1 (Homo sapiens) (UniProt P11229); assay: Cholinergic receptor muscarinic 1 (CHRM1) small molecule agonists, cell-based qHTS assay (AID 1963589); note: nearly all actives have a fitted effect of over 35% in size
# Summary of the method: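 Homogeneous fluorescence calcium flux, agonist mode. Human M1-expressing CHO cells; compound dosed at 15 concentrations, three independent runs; signal sampled every 1 sec.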
# [18] = target: Beta-2 adrenergic receptor (Homo sapiens) (UniProt P07550); assay: Adrenergic beta2 receptor (ADRB2) small molecule antagonists, cell-based qHTS assay (AID 1963592); note: series mostly up to about 92 µM; nearly all actives have a fitted effect of over 50% in size
# Summary of the method: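 Assay format: CHO-ADRB2 cells, 18-20hr seeding at 37C/5% CO2, then compound plus 1nM isoproterenol agonist mix for 0.5hr RT. Homogeneous time-resolved fluorescence cAMP detection after 1hr, expressed as 665/615 nm ratio.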
# [19] = target: Beta-2 adrenergic receptor (Homo sapiens) (UniProt P07550); assay: Adrenergic beta2 receptor (ADRB2) small molecule agonists, cell-based qHTS assay (AID 1963593);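 note: CHO cells stably overexpressing human ADRB2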
# Summary of the method: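 CHO cells stably over-expressing ADRB2 were plated overnight at 37C, then dosed with compounds plus a stimulation mix containing 100uM IBMX and 25uM Ro-20-1724 for 0.5hr at room temperature. cAMP was measured by HTRF competition, 1hr.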
# [20] = target: Muscarinic acetylcholine receptor M1 (Homo sapiens) (UniProt P11229); assay: Cholinergic receptor muscarinic 1 (CHRM1) small molecule antagonists, cell-based qHTS assay (AID 1963588); note: nearly all actives have a fitted effect of over 40% in size
# Summary of the method: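 Compounds were tested at 15 concentrations in three independent runs. Dye-loaded CHRM1-CHO cells were exposed 5 min at room temperature before stimulation by acetylcholine added at 50nM. Intracellular calcium was read kinetically on FDSS for 3 min.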
# Chain of Beta-2 adrenergic receptor (Homo sapiens) (P07550 whole entry, looked up): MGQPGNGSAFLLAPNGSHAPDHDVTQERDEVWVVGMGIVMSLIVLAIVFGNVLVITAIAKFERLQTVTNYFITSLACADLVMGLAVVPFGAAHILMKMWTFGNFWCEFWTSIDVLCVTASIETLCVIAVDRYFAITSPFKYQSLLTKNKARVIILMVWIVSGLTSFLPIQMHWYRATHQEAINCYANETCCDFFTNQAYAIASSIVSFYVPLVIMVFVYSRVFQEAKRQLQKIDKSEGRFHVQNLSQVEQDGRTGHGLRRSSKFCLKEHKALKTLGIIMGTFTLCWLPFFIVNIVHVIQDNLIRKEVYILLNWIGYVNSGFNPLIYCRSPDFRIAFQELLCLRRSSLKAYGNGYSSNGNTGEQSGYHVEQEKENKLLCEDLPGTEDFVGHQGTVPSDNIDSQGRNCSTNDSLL
# Chain of Gonadotropin-releasing hormone receptor (Homo sapiens) (P30968 whole entry, looked up): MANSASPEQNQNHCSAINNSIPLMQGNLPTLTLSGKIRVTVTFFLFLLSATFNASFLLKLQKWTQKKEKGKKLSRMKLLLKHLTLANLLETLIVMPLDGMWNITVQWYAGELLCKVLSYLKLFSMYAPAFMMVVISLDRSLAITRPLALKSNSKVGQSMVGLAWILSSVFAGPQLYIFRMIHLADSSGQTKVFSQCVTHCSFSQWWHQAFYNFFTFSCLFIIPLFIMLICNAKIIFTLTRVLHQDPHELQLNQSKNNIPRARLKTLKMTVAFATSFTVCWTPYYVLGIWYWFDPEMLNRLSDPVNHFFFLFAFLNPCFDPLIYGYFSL
# Chain of Muscarinic acetylcholine receptor M1 (Homo sapiens) (P11229 whole entry, looked up): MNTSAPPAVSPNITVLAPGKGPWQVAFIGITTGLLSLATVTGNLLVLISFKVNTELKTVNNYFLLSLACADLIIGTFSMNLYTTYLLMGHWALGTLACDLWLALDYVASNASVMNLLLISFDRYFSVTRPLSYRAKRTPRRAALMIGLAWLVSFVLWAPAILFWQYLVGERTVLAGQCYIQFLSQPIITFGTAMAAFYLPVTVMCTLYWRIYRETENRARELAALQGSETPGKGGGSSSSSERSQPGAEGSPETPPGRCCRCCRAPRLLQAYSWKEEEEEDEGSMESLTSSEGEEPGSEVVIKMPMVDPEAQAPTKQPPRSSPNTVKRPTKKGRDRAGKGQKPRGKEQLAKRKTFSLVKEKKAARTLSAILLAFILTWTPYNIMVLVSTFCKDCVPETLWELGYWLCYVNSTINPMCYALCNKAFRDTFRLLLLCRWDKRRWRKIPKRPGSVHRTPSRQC
# Chain of D(2) dopamine receptor (Homo sapiens) (P14416 whole entry, looked up): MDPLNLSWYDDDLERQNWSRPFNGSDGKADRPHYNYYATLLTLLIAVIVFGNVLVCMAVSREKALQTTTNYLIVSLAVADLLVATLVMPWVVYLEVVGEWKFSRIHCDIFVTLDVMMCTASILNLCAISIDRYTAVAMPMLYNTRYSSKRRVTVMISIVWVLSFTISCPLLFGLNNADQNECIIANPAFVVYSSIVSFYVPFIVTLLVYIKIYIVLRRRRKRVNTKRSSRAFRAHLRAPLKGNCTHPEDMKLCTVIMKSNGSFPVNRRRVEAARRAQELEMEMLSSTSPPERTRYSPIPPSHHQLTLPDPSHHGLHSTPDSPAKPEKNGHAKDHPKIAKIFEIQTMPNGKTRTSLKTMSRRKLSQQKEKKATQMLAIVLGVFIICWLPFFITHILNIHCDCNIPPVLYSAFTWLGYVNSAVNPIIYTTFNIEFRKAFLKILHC
# Chain of KiSS-1 receptor (Homo sapiens) (Q969F8 whole entry, looked up): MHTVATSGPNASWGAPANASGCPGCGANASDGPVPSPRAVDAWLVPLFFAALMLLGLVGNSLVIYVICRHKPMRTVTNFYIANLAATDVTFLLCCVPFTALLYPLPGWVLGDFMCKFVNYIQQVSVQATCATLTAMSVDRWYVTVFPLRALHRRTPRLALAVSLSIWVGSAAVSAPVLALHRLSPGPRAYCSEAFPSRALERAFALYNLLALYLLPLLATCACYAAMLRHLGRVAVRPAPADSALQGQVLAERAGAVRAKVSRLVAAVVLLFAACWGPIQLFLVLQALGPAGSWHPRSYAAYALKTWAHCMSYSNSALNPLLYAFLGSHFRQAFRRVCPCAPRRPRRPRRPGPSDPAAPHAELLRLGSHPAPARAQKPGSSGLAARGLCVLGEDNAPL
# Chain of 5-hydroxytryptamine receptor 2A (Homo sapiens) (P28223 whole entry, looked up): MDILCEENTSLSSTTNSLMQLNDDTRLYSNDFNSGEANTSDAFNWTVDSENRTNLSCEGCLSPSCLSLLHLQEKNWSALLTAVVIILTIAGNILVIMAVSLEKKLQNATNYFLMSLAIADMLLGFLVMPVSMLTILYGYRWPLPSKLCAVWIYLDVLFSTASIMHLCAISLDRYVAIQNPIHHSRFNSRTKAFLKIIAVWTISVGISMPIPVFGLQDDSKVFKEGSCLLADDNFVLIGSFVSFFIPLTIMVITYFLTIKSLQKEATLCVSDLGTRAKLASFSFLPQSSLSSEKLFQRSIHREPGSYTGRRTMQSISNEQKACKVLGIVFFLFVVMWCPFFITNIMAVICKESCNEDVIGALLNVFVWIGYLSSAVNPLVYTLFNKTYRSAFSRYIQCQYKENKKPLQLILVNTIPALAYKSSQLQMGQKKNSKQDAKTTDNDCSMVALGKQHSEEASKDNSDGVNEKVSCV
Compound,Potency [1],Potency [2],Potency [3],Potency [4],Potency [5],Potency [6],Potency [7],Potency [8],Potency [9],Potency [10],Potency [11],Potency [12],Potency [13],Potency [14],Potency [15],Potency [16],Potency [17],Potency [18],Potency [19],Potency [20]
CC/C(=C(\c1ccccc1)c1ccc(OCCN(C)C)cc1)c1ccccc1,24.3 µM (active) [middle of 5 runs],inactive,inactive,inactive,inactive,inactive,inactive,1.83 µM (active) and 28.8 µM (active) and inactive,inactive and 51.3 µM (active),inactive,inactive,inactive,38.9 µM (active) and 61.1 µM (active),–,–,–,–,–,–,–
c1ccc2c(c1)Cc1ccccc1-2,inactive,inactive,inactive,inactive,inactive,inactive,inactive,inactive,inactive,inactive,inactive,inactive,inactive,inactive,inactive,inactive,inactive,inactive,–,–
CCCCCCCCCCCCS,inactive,inactive,inactive,inactive,inactive,inactive,inactive,inactive,–,inactive,inactive,inactive,inactive,inactive,inactive,inactive,inactive,inactive,inactive,–
CCCCOC(=O)c1ccc(O)cc1,inactive,inactive,inactive,inactive,inactive,inactive,inactive,inactive,inactive,inactive,inactive,inactive,inactive,inactive,inactive,–,inactive,inactive,inactive,inactive
C=CC(=O)NC(C)(C)CS(=O)(=O)O,inactive,inactive,inactive,inactive,inactive,inactive,inactive,inactive,inactive,inactive,inactive,inactive,inactive,inactive,–,inactive,inactive,inactive,inactive,inactive
Cc1ncc[nH]1,inactive,inactive,inactive,inactive,inactive,inactive,inactive,inactive,inactive,inactive,inactive,inactive,inactive,inactive,inactive,inactive,inactive,inactive,inactive,–
CCC(O)OCCCOC (stereo not drawn),inactive,inactive,inactive,inactive,inactive,inactive,inactive,inactive,inactive,inactive,inactive,inactive,inactive,inactive,inactive,inactive,inactive,–,inactive,inactive
CCCC[P+](CCCC)(CCCC)CCCC,inactive,inactive,inactive,inactive,inactive,inactive,inactive,inactive,inactive,–,–,inactive,inactive,inactive,inactive,inactive,–,inactive,–,inactive
C=CN1CCCC1=O,inactive,inactive,inactive,inactive,inactive,inactive,inactive,inactive,inactive,inactive,inactive,–,inactive,inactive,inactive,inactive,inactive,inactive,–,inactive
CSc1ccc(Cl)cc1,inactive,inactive,inactive,inactive,inactive,inactive,inactive,–,inactive,inactive,inactive,inactive,inactive,inactive,inactive,inactive,inactive,inactive,inactive,inactive
NC(N)=Nc1nc(CSCC/C(N)=N/S(N)(=O)=O)cs1,inactive,inactive,inactive,inactive,inactive,inactive,inactive,inactive,inactive,inactive,inactive,inactive,inactive,inactive,–,–,–,inactive,inactive,–
CC1=CC(=O)CC(C)(C)C1,2.5 µM (active) and inactive,inactive,inactive,inactive,inactive,inactive,inactive,16.7 µM (active) and inactive,inactive,inactive,inactive,inactive,inactive,inactive,–,inactive,inactive,inactive,inactive,inactive
